The values below come from PubChem BioAssay (NCI).

Test systems include NCI-H23 lung; NCI-H226 lung; NCI-H322M lung; HOP-62 NSCLC; NCI-H460 lung; HOP-92 NSCLC; NCI-H522 lung; A549/ATCC NSCLC; 786-0 renal; COLO 205 colon.
Holding throughout (assay): NCI-60 one-dose screen, 48 h (100 = growth as untreated, 0 = no growth, -100 = all killed)
Holding throughout (conditions): 10 µM unless noted

This is part of a sample that, as a whole, favours compounds with a hit. Of some 83,000 tested, about 20% had one in any assay.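 Plates (96-well) were seeded with cells, treated with compound at one concentration, and incubated for 48 hours before percent growth was determined.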 A number with no mark means an inactive call. The source made the active and inactive calls. How the source made its calls: active means growth percent below 10; inactive means the rest.

Turning to `COC(=O)[C@@H]1CC[C@]2(C)[C@H](CC[C@@H]3O[C@@]32C)[C@@]1(C)CC(=O)c1ccoc1`, the growth was 98.5% in the assay with NCI-H23 lung; 91.8% in the assay on NCI-H226 lung; 102% in the assay on NCI-H322M lung; 95.1% with HOP-62 NSCLC; 101% with NCI-H460 lung; 93.3% with HOP-92 NSCLC. The growth was 80.4% in the assay with NCI-H522 lung, 83.3% in the assay with A549/ATCC NSCLC, 107% with 786-0 renal and 113% with COLO 205 colon.

With `O=C(O)c1c([N+](=O)[O-])cnc2ccccc12`, the growth with NCI-H23 lung is 91.5%; in the assay on NCI-H226 lung, 91.8%; in the assay with NCI-H322M lung, 96.6%; in the assay with HOP-62 NSCLC it was 90.6%; in the assay on NCI-H460 lung, 106%; in the assay with HOP-92 NSCLC it was 131%. The growth in the assay with NCI-H522 lung is 100%; in the assay on A549/ATCC NSCLC it was 102%; in the assay on 786-0 renal, 105%; in the assay with COLO 205 colon, 121%.

`COc1ccc2nc3cc(Cl)ccc3c(N3CCN(c4nccc(Nc5ccccc5)n4)CC3)c2c1`: the growth is 69.8% in the assay on NCI-H23 lung; 95.4% in the assay on NCI-H226 lung; 88.3% in the assay with NCI-H322M lung; 79.2% in the assay with HOP-62 NSCLC; 67.4% in the assay with NCI-H460 lung; 67% in the assay with HOP-92 NSCLC. Moreover, the growth in the assay on NCI-H522 lung is 7.15% (active); with A549/ATCC NSCLC it was 65.1%; in the assay on 786-0 renal it was 59.1%; with COLO 205 colon it was 89.8%.

Take `CCN(CC)CCC(=O)c1ccc(OC)c2ccccc12`: the growth in the assay with NCI-H23 lung is 90.8%; with NCI-H226 lung, 115%; in the assay with NCI-H322M lung, 90.9%; in the assay with HOP-62 NSCLC it was 83.4%; with NCI-H460 lung, 99.8%; in the assay on HOP-92 NSCLC, 102%. Moreover, the growth in the assay with NCI-H522 lung is 12.6%; in the assay with A549/ATCC NSCLC, 100%; in the assay with 786-0 renal it was 98.7%; in the assay with COLO 205 colon, 109%.

On to `O=[N+]([O-])c1cccc(-c2nc3sccn3c2-c2ccnc(NCCCNS(=O)(=O)c3ccc(Br)cc3)n2)c1`, for which the growth is 41.4% with NCI-H23 lung; 41% in the assay on NCI-H226 lung; 76.1% in the assay with NCI-H322M lung; 74.7% in the assay on HOP-62 NSCLC; 66.7% in the assay with NCI-H460 lung; 78% in the assay on HOP-92 NSCLC. Moreover, the growth with NCI-H522 lung is 37.4%; in the assay with A549/ATCC NSCLC it was 53.8%; in the assay with 786-0 renal it was 75.5%; in the assay on COLO 205 colon, 41.3%.

Take `CC[C@H](CO)Nc1nc(NCc2ccccc2)n2ncc(C(C)C)c2n1`: the growth is 13.3% in the assay with NCI-H23 lung; 10.3% in the assay with NCI-H226 lung; 14.8% in the assay with NCI-H322M lung; 3.3% (active) in the assay with HOP-62 NSCLC; 5.04% (active) in the assay on NCI-H460 lung; -8.83% (active) with HOP-92 NSCLC. Further, the growth in the assay on NCI-H522 lung is 1.9% (active); in the assay with A549/ATCC NSCLC, 19.7%; in the assay with 786-0 renal, -2.74% (active); with COLO 205 colon, -27% (active).

With `CCCCCCCCCCCCCCCCNCCC[C@@H](C)[C@H]1CC[C@H]2[C@@H]3[C@H](OCCCN)C[C@@H]4C[C@H](OCCCN)CC[C@]4(C)[C@H]3C[C@H](OCCCN)[C@]12C`, the growth with NCI-H23 lung is -39.7% (active); with NCI-H226 lung it was -1.42% (active); with NCI-H322M lung, -76.8% (active); in the assay with HOP-62 NSCLC, -49.5% (active); with NCI-H460 lung, -45.5% (active); with HOP-92 NSCLC, -33.2% (active). Besides, the growth in the assay on NCI-H522 lung was -43.6% (active); with A549/ATCC NSCLC, -58% (active); with 786-0 renal it was -43.1% (active); with COLO 205 colon it was -40.8% (active).

For `COc1ccc(-c2c3c(nc4n[nH]c(-c5ccc(Cl)cc5)c24)-c2ccccc2C(=O)C3=O)cc1`, the growth in the assay with NCI-H23 lung is -53% (active); in the assay with NCI-H226 lung, 42.3%; with NCI-H322M lung, 84%; in the assay with HOP-62 NSCLC it was 29.1%; with NCI-H460 lung it was -12.9% (active); in the assay with HOP-92 NSCLC, 9.32% (active). The growth in the assay with NCI-H522 lung is -59.7% (active); in the assay with A549/ATCC NSCLC, 35.9%; in the assay on 786-0 renal it was 7.58% (active); with COLO 205 colon, 70.6%.

In the case of `Cn1cc(-c2ccc(-c3cn(C)c4ncccc34)[nH]2)c2cccnc21`, the growth was 70.7% in the assay with NCI-H23 lung; 88.8% in the assay with NCI-H226 lung; 86.1% in the assay with NCI-H322M lung; 66.5% in the assay on HOP-62 NSCLC; 97.8% with NCI-H460 lung; -4.05% (active) in the assay with HOP-92 NSCLC. Further, the growth was -77.3% (active) in the assay on NCI-H522 lung, 84.2% in the assay with A549/ATCC NSCLC, 99% with 786-0 renal and -23.6% (active) in the assay on COLO 205 colon.

Turning to `Cc1cc(Nc2nc(N3CCOCC3)nc3ccccc23)n[nH]1`, the growth in the assay on NCI-H23 lung is 80.5%; in the assay on NCI-H226 lung, 57.7%; with NCI-H322M lung, 65.8%; in the assay on HOP-62 NSCLC, 78%; with NCI-H460 lung it was 68.9%; in the assay on HOP-92 NSCLC it was 60.7%. Also, the growth in the assay with NCI-H522 lung is 40.2%; in the assay with A549/ATCC NSCLC, 53.3%; with 786-0 renal, 49.9%; with COLO 205 colon, 65.4%.

For the compound `O=C(Nc1ccc(Oc2ccc(F)cc2)c(Cl)c1)c1cccnc1`, the growth in the assay with NCI-H23 lung was 80%; in the assay with NCI-H226 lung it was 99.8%; with NCI-H322M lung, 101%; with HOP-62 NSCLC it was 106%; in the assay with NCI-H460 lung it was 97%; in the assay with HOP-92 NSCLC, 91.9%. In addition, the growth is 72.3% in the assay with NCI-H522 lung, 86% with A549/ATCC NSCLC, 92.3% with 786-0 renal and 120% in the assay on COLO 205 colon.

Turning to `CC(C)CC(CC1=CCC2CC1C2(C)C)C1=C(O)C(C)(C)C(=O)C(C)(C)C1=O` (stereo not given), the growth was 5.33% (active) in the assay on NCI-H23 lung; 13.7% in the assay with NCI-H226 lung; 9.97% (active) in the assay with NCI-H322M lung; -4.19% (active) with HOP-62 NSCLC; 4.62% (active) in the assay on NCI-H460 lung; -27.4% (active) in the assay with HOP-92 NSCLC. Also, the growth in the assay with NCI-H522 lung is 3.54% (active); in the assay with A549/ATCC NSCLC it was 0.788% (active); in the assay with 786-0 renal it was 6.76% (active); with COLO 205 colon, -65.7% (active).

Regarding `Nc1cccc(-c2nc3sccn3c2-c2ccnc(NCCCNS(=O)(=O)c3ccc(C(F)(F)F)cc3)n2)c1`, the growth in the assay with NCI-H23 lung is 4.88% (active); in the assay on NCI-H226 lung, 2.96% (active); in the assay on NCI-H322M lung, 19.4%; with HOP-62 NSCLC it was 19.5%; in the assay on NCI-H460 lung it was 2.98% (active); with HOP-92 NSCLC, 71.4%. Besides, the growth was 8.73% (active) in the assay with NCI-H522 lung, 12.8% in the assay on A549/ATCC NSCLC, 23.6% in the assay on 786-0 renal and 6.24% (active) in the assay on COLO 205 colon.

With `COc1ccc2c(c1)C(=O)/C(=C/c1cccc(OCC(=O)Nc3nc4c(s3)CCCC4)c1)O2`, the growth in the assay on NCI-H23 lung is -48.9% (active); in the assay with NCI-H226 lung it was 101%; with NCI-H322M lung, 82.5%; in the assay on HOP-62 NSCLC, 99.3%; in the assay on NCI-H460 lung, 71.3%; with HOP-92 NSCLC, -74.8% (active). For the same compound, the growth in the assay with NCI-H522 lung is -50.3% (active); in the assay with A549/ATCC NSCLC, 54.6%; in the assay with 786-0 renal, 63.3%; in the assay with COLO 205 colon it was -3.43% (active).
